# Compounds without any hit were thinned out: in the full panel of roughly 79,000, 15% have a hit. A number with no mark means an inactive call. Active and inactive are the calls of the source. Cut-off read from the data, not from the text of the source: active = growth inhibition above about 70%; inactive = the rest.
# Assay: NCI Yeast Anticancer Drug Screen. Data for the bub3 strain (AID 167)
# Details: S. cerevisiae bub3 mutant strain, at 50.0 µM, hits give high values
# Method in brief: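 Compounds were applied to a genetically altered yeast strain carrying a cell-cycle control defect. Growth inhibition was scored against vehicle-treated controls.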
row,SMILES,growth inhibition
1,CCCCCC(C1SC(=S)NC1=O)C1SC(=S)NC1=O (stereo unspecified),97.6% (active)
2,CC(C)C1=CC2=CC(=O)C3C(C)(C)CCCC3(C)C2=C(O)C1=O (stereo unspecified),87.4% (active)
3,CCOC(=O)C[n+]1c(C)sc2ccccc21,39.6%
4,OCc1c(-c2cccc3ccccc23)sc(-c2cccc3ccccc23)c1CO,86.5% (active)
5,CC1=C(C#N)C(=O)OC1(C)C(CC(=O)c1ccccc1)c1ccccc1 (stereo unspecified),11.8%
6,O=c1oc2c3ccc4ccccc4c3n(CCCN3CCCCC3)c2c2ccccc12,84.8% (active)
7,Cc1cc(NC(=S)SCc2ccc(F)cc2)ccc1Br,92.3% (active)
8,Cc1ccc(C2C(O)=C(c3ccccc3)Sc3ccc(C)cc32)cc1 (stereo unspecified),13.4%
9,COC(=O)/C=C1/OC(c2ccccc2)=CC1=O,85.8% (active)
10,COc1ccccc1NC(=O)CC(=O)N1N=C(c2ccccc2)C(N=Nc2ccc(Cl)cc2)C1=O (stereo unspecified),1%
11,CC(=O)NC1=C(Nc2ccc(-c3ccc(NC4=C(NC(C)=O)C(=O)c5ccccc5C4=O)cc3)cc2)C(=O)c2ccccc2C1=O,98.7% (active)
12,CCCCCCC(O)CCOC(C)=O (stereo unspecified),33.1%
13,CCn1nc(-c2ccccc2)c2c1N(C)c1ccccc1-n1c(-c3ccccc3)nnc1-2,99.2% (active)
14,CC1(CCC(=O)O)c2ccc3ccccc3c2Oc2c1ccc1ccccc21,95.9% (active)
15,CCN1/C(=C\c2cc(C)nc(-c3ccccc3)[n+]2C)C=Cc2ccccc21,98.8% (active)
16,Cc1ccccc1N1C(=O)c2ccccc2C1=O,98.2% (active)
